For one sequence, binding signal results are on record in article PMC7862700, “An all-to-all approach to the identification of sequence-specific readers for epigenetic DNA modifications on cytosine”.

Holding throughout (assay): DAPPL (digital affinity profiling via proximity ligation, sequencing); 10 mM Tris-HCl pH 7.5, 50 mM NaCl, 1 mM DTT, 4% glycerol, room temperature, 30 min; GST-TFs on glutathione beads, 16-mer random dsDNA library, 0.1% formaldehyde crosslink after washing; high values mean tight binding
The target in one assay is T1, FLI1 (Homo sapiens, UniProt Q01543 1-452).
T1 sequence: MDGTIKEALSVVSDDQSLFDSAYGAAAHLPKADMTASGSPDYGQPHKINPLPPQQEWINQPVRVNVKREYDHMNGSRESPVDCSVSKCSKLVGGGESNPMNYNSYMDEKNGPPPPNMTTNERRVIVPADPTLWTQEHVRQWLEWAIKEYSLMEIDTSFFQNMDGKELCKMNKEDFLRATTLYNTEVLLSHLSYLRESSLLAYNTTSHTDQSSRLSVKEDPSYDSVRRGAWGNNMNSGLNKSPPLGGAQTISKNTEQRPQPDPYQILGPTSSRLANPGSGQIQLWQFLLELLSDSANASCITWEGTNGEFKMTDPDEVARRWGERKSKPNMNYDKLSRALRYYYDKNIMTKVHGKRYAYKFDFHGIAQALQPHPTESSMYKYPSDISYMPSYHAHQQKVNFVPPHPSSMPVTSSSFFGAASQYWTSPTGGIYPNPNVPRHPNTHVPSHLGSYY
Conditions: protein: recombinant; tags: N-terminal GST; dsDNA, one strand shown. A digest of the protocol: (§1)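 After expression in yeast as GST fusions, human transcription factors were bound to glutathione beads, DNA-barcoded and mixed with a tag-only sample. The pools were incubated with 200 nmole of a 16-mer random double-stranded DNA library in Tris/NaCl/DTT/glycerol buffer (30 min, room temperature), washed and crosslinked with 0.1% formaldehyde. Proximity ligation with BsaI/T4 ligase ran for 1 h at 37 °C, before PCR amplification and sequencing on an Illumina NextSeq500. Binding signal is a hexamer's read frequency for a factor divided by its frequency for the tag-only sample.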

In another assay the target is T2, ELK1 (Homo sapiens, UniProt P19419 1-428).
T2 sequence: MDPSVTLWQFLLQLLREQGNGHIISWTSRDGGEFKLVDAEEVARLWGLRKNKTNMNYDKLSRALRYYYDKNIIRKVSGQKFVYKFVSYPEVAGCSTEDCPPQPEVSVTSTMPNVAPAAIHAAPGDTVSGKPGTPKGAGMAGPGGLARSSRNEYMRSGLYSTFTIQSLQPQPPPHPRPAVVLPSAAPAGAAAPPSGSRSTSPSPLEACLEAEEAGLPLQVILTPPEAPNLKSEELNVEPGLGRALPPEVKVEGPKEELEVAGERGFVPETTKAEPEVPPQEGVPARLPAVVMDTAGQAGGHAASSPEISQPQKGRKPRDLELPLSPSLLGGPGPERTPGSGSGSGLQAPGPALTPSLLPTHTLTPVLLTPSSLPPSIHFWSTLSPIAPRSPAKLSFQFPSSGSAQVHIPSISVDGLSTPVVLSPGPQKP
Conditions: protein: recombinant; tags: N-terminal GST; dsDNA, one strand shown. A digest of the protocol:
as §1

Another assay deals with T3, GABPA (Homo sapiens, UniProt Q06546 1-454).
T3 sequence: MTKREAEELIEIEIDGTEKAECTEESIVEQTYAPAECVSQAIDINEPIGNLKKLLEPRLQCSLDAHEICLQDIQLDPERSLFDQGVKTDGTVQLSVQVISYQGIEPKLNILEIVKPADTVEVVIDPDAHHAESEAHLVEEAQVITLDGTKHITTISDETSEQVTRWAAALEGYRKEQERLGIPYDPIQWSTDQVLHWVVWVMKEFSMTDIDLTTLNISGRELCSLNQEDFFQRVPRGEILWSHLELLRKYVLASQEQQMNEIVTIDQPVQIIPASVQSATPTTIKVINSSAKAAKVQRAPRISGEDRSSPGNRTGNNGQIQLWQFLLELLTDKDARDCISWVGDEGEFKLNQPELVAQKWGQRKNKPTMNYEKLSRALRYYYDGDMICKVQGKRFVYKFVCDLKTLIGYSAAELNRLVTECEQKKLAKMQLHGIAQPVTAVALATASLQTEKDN
Conditions: protein: recombinant; tags: N-terminal GST; dsDNA, one strand shown. A digest of the protocol: as §1

Another assay concerns the target T4, ERG (Homo sapiens, UniProt P11308 1-479).
T4 sequence: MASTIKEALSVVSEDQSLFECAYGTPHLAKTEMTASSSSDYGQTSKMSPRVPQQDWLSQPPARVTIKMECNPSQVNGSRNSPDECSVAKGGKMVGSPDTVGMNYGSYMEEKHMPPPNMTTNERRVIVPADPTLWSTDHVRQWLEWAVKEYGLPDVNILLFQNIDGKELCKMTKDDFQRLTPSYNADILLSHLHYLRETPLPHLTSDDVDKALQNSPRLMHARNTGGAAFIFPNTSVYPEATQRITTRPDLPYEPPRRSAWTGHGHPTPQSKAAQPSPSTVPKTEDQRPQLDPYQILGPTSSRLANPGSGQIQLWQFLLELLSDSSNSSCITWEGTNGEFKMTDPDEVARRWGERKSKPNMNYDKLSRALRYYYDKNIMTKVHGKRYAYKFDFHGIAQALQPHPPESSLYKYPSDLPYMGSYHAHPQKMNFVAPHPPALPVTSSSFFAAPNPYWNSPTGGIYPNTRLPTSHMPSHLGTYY
Conditions: protein: recombinant; tags: N-terminal GST; dsDNA, one strand shown. Put shortly:
as §1

A further assay has as its target ELF1 (Homo sapiens, UniProt P32519 1-619). Particulars: protein: recombinant; tags: N-terminal GST; dsDNA, one strand shown. Put shortly:
as §1

Another assay deals with T5, EHF (Homo sapiens, UniProt Q9NZC4 1-300).
T5 sequence: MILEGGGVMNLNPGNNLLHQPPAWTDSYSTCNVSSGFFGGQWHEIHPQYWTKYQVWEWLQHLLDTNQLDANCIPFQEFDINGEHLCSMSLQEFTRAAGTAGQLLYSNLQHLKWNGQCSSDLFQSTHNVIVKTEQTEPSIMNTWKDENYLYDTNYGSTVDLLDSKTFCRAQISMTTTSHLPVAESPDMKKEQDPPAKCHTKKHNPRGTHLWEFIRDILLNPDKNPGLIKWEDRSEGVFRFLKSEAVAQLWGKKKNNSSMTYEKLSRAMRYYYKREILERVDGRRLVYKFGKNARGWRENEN
Particulars: protein: recombinant; tags: N-terminal GST; dsDNA, one strand shown. Put shortly: as §1

The next assay addresses SPI1 (Homo sapiens, UniProt P17947 1-270). Conditions: protein: recombinant; tags: N-terminal GST; dsDNA, one strand shown. A digest of the protocol:
as §1

The target of the next assay is SPIB (Homo sapiens, UniProt Q01892 1-262). Particulars: protein: recombinant; tags: N-terminal GST; dsDNA, one strand shown. Put shortly:
as §1

The next assay has as its target T6, ELK3 (Homo sapiens, UniProt P41970 1-407).
T6 sequence: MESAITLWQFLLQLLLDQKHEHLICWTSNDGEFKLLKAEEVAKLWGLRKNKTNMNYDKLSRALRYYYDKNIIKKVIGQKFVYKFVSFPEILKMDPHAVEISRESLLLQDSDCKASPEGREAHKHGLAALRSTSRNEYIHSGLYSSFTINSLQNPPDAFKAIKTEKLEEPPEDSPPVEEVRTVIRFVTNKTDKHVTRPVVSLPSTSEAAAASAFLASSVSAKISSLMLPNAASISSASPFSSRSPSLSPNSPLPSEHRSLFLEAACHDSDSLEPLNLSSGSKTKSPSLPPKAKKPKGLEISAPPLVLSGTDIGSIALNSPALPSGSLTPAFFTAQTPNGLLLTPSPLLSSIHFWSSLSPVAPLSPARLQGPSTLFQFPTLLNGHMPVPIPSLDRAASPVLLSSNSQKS
Particulars: protein: recombinant; tags: N-terminal GST; dsDNA, one strand shown. A digest of the protocol: as §1

The next assay has as its target T7, FEV (Homo sapiens, UniProt Q99581 1-238).
T7 sequence: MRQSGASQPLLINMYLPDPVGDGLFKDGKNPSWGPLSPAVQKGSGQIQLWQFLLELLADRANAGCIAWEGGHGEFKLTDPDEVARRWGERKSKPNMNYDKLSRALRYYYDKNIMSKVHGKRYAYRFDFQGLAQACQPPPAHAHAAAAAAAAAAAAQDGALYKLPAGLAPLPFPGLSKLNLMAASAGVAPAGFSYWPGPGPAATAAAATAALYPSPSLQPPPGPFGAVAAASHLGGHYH
Particulars: protein: recombinant; tags: N-terminal GST; dsDNA, one strand shown. A digest of the protocol:
as §1

In a further assay the target is ETV5 (Homo sapiens, UniProt P41161 1-510). Particulars: protein: recombinant; tags: N-terminal GST; dsDNA, one strand shown. A digest of the protocol:
as §1

The next assay deals with HSF1 (Homo sapiens, UniProt Q00613 1-529). Particulars: protein: recombinant; tags: N-terminal GST; chain copies: 3; dsDNA, one strand shown. A digest of the protocol: as §1
Sequence of HSF1 (Q00613 whole entry): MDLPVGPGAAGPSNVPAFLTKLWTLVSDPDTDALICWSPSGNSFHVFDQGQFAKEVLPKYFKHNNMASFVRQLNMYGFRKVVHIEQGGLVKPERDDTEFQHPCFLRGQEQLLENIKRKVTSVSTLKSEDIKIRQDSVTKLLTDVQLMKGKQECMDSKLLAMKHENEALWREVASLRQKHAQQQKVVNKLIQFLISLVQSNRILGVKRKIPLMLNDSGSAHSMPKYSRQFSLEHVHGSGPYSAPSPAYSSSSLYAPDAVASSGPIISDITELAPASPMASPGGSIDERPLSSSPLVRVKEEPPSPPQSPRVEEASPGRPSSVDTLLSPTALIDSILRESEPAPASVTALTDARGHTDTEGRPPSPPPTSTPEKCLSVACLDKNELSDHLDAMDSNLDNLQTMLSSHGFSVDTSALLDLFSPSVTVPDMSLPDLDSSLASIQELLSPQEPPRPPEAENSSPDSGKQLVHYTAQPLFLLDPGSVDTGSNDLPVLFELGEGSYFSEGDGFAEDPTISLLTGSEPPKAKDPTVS
Another assay concerns the target T8, SPIC (Homo sapiens, UniProt Q8N5J4 1-248).
T8 sequence: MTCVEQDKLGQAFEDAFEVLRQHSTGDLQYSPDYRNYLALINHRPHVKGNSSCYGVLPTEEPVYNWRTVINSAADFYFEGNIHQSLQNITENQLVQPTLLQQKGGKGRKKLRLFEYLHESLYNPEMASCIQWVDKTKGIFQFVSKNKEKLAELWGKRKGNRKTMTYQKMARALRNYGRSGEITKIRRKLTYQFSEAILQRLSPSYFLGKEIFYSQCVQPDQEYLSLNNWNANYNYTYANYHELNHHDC
Conditions: protein: recombinant; tags: N-terminal GST; dsDNA, one strand shown. A digest of the protocol:
as §1

The target of the next assay is ELF4 (Homo sapiens, UniProt Q99607 1-663). Conditions: protein: recombinant; tags: N-terminal GST; dsDNA, one strand shown. A digest of the protocol: as §1
Sequence of ELF4 (Q99607 whole entry): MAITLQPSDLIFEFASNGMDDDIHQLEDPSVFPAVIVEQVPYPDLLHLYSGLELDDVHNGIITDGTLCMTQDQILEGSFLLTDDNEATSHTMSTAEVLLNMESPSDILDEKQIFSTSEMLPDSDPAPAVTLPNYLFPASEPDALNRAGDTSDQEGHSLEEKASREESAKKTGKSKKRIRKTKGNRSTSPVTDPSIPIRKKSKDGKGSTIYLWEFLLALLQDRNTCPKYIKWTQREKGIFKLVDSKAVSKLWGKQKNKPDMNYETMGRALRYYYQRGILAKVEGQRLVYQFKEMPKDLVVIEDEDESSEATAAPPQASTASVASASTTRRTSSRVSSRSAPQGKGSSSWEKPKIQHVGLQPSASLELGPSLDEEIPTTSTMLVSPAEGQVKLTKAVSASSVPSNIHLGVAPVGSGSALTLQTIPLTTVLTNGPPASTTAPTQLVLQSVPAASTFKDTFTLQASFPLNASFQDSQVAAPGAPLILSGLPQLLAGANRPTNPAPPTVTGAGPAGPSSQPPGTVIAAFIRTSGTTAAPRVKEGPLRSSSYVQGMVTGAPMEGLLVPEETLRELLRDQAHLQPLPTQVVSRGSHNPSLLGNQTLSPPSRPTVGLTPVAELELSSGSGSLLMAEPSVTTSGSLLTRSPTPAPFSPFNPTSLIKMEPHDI
In a further assay the target is T9, ELK4 (Homo sapiens, UniProt P28324-2 1-405).
T9 sequence: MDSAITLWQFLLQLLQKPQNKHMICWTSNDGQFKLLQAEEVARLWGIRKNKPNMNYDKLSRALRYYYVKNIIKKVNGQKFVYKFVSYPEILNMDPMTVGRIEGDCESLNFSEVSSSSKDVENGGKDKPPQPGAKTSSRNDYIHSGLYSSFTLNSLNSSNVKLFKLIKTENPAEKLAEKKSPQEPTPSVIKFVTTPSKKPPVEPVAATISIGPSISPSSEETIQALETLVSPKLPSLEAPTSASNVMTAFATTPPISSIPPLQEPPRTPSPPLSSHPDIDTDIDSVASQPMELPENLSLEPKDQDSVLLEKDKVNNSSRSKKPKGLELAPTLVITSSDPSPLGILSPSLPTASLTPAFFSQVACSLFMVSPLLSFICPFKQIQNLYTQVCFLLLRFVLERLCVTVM
Particulars: protein: recombinant; tags: N-terminal GST; dsDNA, one strand shown. Put shortly:
as §1

In a further assay the target is T10, ETV2 (Homo sapiens, UniProt O00321 1-342).
T10 sequence: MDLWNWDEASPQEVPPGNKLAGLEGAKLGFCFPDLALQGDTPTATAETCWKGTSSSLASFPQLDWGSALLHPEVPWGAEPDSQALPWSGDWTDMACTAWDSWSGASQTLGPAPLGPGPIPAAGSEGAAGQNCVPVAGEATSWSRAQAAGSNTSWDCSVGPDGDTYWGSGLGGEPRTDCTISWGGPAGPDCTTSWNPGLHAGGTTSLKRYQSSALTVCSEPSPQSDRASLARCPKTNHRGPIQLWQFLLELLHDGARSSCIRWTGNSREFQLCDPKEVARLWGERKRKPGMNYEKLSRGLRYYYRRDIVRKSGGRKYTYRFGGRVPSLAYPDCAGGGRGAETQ
Particulars: protein: recombinant; tags: N-terminal GST; dsDNA, one strand shown. A digest of the protocol: as §1

The next assay deals with T11, ELF3 (Homo sapiens, UniProt P78545 1-371).
T11 sequence: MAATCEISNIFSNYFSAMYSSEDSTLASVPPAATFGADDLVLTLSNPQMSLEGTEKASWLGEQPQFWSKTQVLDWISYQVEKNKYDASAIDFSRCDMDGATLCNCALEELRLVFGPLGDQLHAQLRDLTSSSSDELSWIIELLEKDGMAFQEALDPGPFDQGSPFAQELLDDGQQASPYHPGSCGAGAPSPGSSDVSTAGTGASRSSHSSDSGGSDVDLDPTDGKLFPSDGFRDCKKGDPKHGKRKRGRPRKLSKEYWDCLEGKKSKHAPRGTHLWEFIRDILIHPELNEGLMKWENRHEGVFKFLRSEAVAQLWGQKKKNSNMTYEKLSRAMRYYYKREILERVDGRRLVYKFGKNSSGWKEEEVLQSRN
Particulars: protein: recombinant; tags: N-terminal GST; dsDNA, one strand shown. A digest of the protocol: as §1

A further assay deals with ETV1 (Homo sapiens, UniProt P50549 1-477). Particulars: protein: recombinant; tags: N-terminal GST; dsDNA, one strand shown. A digest of the protocol:
as §1

Sequence of ETV5 (P41161 whole entry): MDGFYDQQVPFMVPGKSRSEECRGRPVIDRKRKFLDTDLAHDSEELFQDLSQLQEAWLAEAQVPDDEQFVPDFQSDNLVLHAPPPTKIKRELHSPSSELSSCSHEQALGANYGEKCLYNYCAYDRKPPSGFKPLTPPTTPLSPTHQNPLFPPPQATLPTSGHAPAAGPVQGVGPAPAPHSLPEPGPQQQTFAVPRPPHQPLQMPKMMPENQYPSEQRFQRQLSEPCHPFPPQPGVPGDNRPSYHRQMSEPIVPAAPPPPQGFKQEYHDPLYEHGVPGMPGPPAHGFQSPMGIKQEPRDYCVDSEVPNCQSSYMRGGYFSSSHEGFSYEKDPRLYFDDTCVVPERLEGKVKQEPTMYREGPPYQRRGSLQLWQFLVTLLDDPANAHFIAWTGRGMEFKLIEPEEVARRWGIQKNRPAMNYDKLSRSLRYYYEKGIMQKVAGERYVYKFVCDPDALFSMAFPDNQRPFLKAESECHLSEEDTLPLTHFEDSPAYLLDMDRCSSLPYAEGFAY
Sequence of ELF1 (P32519 whole entry): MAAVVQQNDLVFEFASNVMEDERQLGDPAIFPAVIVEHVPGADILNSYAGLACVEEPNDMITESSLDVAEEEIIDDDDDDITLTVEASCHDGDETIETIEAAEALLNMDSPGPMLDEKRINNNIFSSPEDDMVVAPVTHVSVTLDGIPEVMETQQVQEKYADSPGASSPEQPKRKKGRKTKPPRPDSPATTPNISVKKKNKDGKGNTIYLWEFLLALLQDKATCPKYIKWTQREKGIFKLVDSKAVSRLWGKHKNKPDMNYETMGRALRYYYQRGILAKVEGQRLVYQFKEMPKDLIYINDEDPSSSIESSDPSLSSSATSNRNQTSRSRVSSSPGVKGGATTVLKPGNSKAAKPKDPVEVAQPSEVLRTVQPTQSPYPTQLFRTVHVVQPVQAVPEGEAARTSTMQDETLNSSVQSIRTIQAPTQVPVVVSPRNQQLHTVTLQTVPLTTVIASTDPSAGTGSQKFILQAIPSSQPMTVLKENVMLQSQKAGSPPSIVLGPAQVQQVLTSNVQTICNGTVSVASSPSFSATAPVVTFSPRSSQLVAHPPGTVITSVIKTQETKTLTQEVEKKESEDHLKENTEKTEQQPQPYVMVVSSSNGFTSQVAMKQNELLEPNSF
Sequence of SPIB (Q01892 whole entry): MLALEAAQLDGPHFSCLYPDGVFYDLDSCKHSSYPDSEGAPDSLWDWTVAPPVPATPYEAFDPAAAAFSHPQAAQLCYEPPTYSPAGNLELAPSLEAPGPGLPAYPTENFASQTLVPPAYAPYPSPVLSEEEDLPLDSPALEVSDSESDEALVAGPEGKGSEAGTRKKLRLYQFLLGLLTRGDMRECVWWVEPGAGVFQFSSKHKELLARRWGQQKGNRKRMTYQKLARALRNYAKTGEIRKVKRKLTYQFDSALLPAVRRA
Sequence of ETV1 (P50549 whole entry): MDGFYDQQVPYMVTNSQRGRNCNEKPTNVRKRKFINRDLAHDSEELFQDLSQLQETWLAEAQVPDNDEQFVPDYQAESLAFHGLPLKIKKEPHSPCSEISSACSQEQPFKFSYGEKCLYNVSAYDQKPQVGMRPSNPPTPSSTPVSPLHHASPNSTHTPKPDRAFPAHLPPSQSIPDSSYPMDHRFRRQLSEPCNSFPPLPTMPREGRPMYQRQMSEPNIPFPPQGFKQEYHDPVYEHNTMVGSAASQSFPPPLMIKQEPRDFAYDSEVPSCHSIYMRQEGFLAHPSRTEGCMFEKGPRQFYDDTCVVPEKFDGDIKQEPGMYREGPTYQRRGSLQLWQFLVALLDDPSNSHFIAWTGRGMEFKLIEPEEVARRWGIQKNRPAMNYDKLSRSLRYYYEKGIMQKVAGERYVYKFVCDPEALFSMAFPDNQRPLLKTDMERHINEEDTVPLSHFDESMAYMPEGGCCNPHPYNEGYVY

In the case of GTGTTC, the binding signal with FLI1 was 1.13 fold enrichment (6-mer frequency, TF over GST control); in the assay with ELK1, 1.25 fold enrichment (6-mer frequency, TF over GST control); in the assay with GABPA it was 1.26 fold enrichment (6-mer frequency, TF over GST control); with ERG, 1.22 fold enrichment (6-mer frequency, TF over GST control); with ELF1, 1.1 fold enrichment (6-mer frequency, TF over GST control); with EHF it was 1.15 fold enrichment (6-mer frequency, TF over GST control). Moreover, the binding signal is 1.28 fold enrichment (6-mer frequency, TF over GST control) with SPI1; 1.09 fold enrichment (6-mer frequency, TF over GST control) with SPIB; 1.1 fold enrichment (6-mer frequency, TF over GST control) with ELK3; 1.08 fold enrichment (6-mer frequency, TF over GST control) with FEV; 1.14 fold enrichment (6-mer frequency, TF over GST control) with ETV5; 1.12 fold enrichment (6-mer frequency, TF over GST control) with HSF1. The binding signal in the assay with SPIC is 1.36 fold enrichment (6-mer frequency, TF over GST control); with ELF4, 1.12 fold enrichment (6-mer frequency, TF over GST control); with ELK4, 1.25 fold enrichment (6-mer frequency, TF over GST control); in the assay with ETV2 it was 1.15 fold enrichment (6-mer frequency, TF over GST control); with ELF3, 1.19 fold enrichment (6-mer frequency, TF over GST control); with ETV1, 1.14 fold enrichment (6-mer frequency, TF over GST control).
